PubChem BioAssay (NCI)
Where “and” joins values, the source holds several entries; their conditions need not be identical. Equal entries are not always repeated. Compounds without any hit were thinned out: in the full panel of roughly 83,000, 20% have a hit.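 Compound tested at a single concentration for 48 hours in 96-well plates; a percent growth value below 10 was scored as active.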 Calls of active or inactive are those of the source.

Tests used:
Experiment in all cases: NCI-60 one-dose screen, 48 h (100 = growth as untreated, 0 = no growth, -100 = all killed)
Conditions in all cases: 10 µM unless noted
[1] = system: HCT-15 colon
[2] = system: HT29 colon
[3] = system: SNB-75 CNS
[4] = system: SNB-19 CNS
[5] = system: U251 CNS
[6] = system: PC-3 prostate
[7] = system: SK-MEL-5 melanoma
[8] = system: LOX IMVI melanoma
[9] = system: SK-MEL-28 melanoma
[10] = system: UACC-62 melanoma

SMILES | growth [1] | growth [2] | growth [3] | growth [4] | growth [5] | growth [6] | growth [7] | growth [8] | growth [9] | growth [10]
CC1CCCC(=O)O1 (stereo unspecified) | 94.8% (inactive) and 99.7% (inactive) | 106% (inactive) and 99.8% (inactive) | 83.3% (inactive) and 95.6% (inactive) | 111% (inactive) | 102% (inactive) and 104% (inactive) | 96.2% (inactive) and 95.1% (inactive) | 102% (inactive) and 108% (inactive) | 96.3% (inactive) and 97.2% (inactive) | 99.5% (inactive) and 113% (inactive) | –
CCOC(=O)Nc1ccc2c(c1)/C(=N\NC(N)=S)c1ccccc1-2 | 22.1% (inactive) and 38.2% (inactive) | 29.6% (inactive) and 25.8% (inactive) | 70.2% (inactive) and 66.4% (inactive) | 78.4% (inactive) and 75.3% (inactive) | – | 42.5% (inactive) and 90.9% (inactive) | 38.1% (inactive) and 44.2% (inactive) | 54.4% (inactive) and 58.4% (inactive) | 50% (inactive) and 75.4% (inactive) | 37.3% (inactive) and 51.3% (inactive)
CCOC(=O)c1c(C)oc(C)c(C(=O)OCC)c1=O | 106% (inactive) and 102% (inactive) | 105% (inactive) and 106% (inactive) | 96.5% (inactive) and 99.5% (inactive) | 102% (inactive) and 90.2% (inactive) | – | 94.1% (inactive) and 88.6% (inactive) | 111% (inactive) and 104% (inactive) | 103% (inactive) and 97.3% (inactive) | 109% (inactive) and 112% (inactive) | 111% (inactive) and 96.6% (inactive)
Cc1cccc(/C=C\C(=O)c2ccc(Cl)cc2)c1 | 89.5% (inactive) and 96.6% (inactive) | 84.1% (inactive) and 90.9% (inactive) | 98.9% (inactive) and 115% (inactive) | 91.6% (inactive) and 101% (inactive) | – | 89.6% (inactive) and 83.7% (inactive) | 108% (inactive) and 94.8% (inactive) | 89.2% (inactive) and 91.6% (inactive) | 106% (inactive) and 111% (inactive) | –
N#CCCOc1ccccc1 | 97.5% (inactive) | 100% (inactive) | 101% (inactive) | 108% (inactive) | – | 88.7% (inactive) | 105% (inactive) | 102% (inactive) | 101% (inactive) | 127% (inactive)
Cc1ccc2nc3c(nc2c1)-c1cccc2cccc-3c12 | 75.1% (inactive) | 80.3% (inactive) | 94.9% (inactive) | 100% (inactive) | – | 87.4% (inactive) | 62.7% (inactive) | 82.6% (inactive) | 102% (inactive) | 79.6% (inactive)
Cc1nnc(NC/C=C/c2ccccc2)s1 | 98.3% (inactive) and 104% (inactive) | 107% (inactive) and 116% (inactive) | – | 108% (inactive) and 113% (inactive) | 97.8% (inactive) | 94% (inactive) and 99.5% (inactive) | 101% (inactive) and 102% (inactive) | 96.1% (inactive) and 97.5% (inactive) | 104% (inactive) and 103% (inactive) | 104% (inactive)
CO/N=C/C=C\C(=O)N/C=C/C[C@H]1/C=C/[C@H](O)/C=C\C=C\c2cccc(O)c2C(=O)O1 | 11.9% (inactive) and 16.7% (inactive) | 9.82% (active) and 7.92% (active) | 25.2% (inactive) and -14.6% (active) | 68.3% (inactive) and 56.7% (inactive) | – | 37.5% (inactive) and 25.3% (inactive) | -70.6% (active) and -68.6% (active) | -45.7% (active) and -73.7% (active) | 32.1% (inactive) | -1.1% (active) and -43.6% (active)
CN(C)c1ccc(/C=C(\C#N)c2ccccc2)cc1 | 26.3% (inactive) and 29.3% (inactive) and 29.4% (inactive) | 12.4% (inactive) and 6.06% (active) and 3.67% (active) | 4.23% (active) and 15.8% (inactive) | 61.4% (inactive) and 52.5% (inactive) and 35.8% (inactive) | – | 18.9% (inactive) and 36% (inactive) and 19.5% (inactive) | 31.6% (inactive) and 26.3% (inactive) and 19.4% (inactive) | 51.1% (inactive) and 41.1% (inactive) and 42.4% (inactive) | 97.7% (inactive) and 70.6% (inactive) and 64.5% (inactive) | 32.6% (inactive) and 21.9% (inactive) and 22.2% (inactive)
O=C(Nc1ccc([N+](=O)[O-])cc1Cl)c1cc(Cl)ccc1O | -3.38% (active) and 0.947% (active) | -15.8% (active) and 3.08% (active) | – | 13.2% (inactive) and 21% (inactive) | 1.12% (active) and 16.7% (inactive) | 2.75% (active) and 6.39% (active) | -89% (active) | -17.5% (active) and -58.5% (active) | 5.94% (active) and -10% (active) | -65.7% (active) and -45.3% (active)
N#CC(C#N)=C/C=C/c1cccc([N+](=O)[O-])c1 | -6.94% (active) and -31.6% (active) | -19.6% (active) and -39.5% (active) | 68.2% (inactive) and 11.3% (inactive) | 51.3% (inactive) and 41.4% (inactive) | – | 14.5% (inactive) and 0.0705% (active) | 8.16% (active) and -10.6% (active) | -29.1% (active) and -78.9% (active) | 5.56% (active) and -41.8% (active) | -51.7% (active) and -61.6% (active)
N/C(=N\N=C\c1ccc2c(c1)OCO2)N/N=C\c1ccc2c(c1)OCO2 | 103% (inactive) and 93.7% (inactive) | 88.4% (inactive) and 13% (inactive) | 113% (inactive) and 135% (inactive) | 108% (inactive) and 92.1% (inactive) | – | 103% (inactive) and 89.6% (inactive) | 112% (inactive) | – | 112% (inactive) and 45.6% (inactive) | 112% (inactive) and 90.7% (inactive)
CN1CCN(Cc2occc(=O)c2O)CCN(C)CCN(Cc2occc(=O)c2O)CC1 | 107% (inactive) and 36% (inactive) | 96.3% (inactive) and 11.1% (inactive) | 100% (inactive) | 98% (inactive) and 87.6% (inactive) | – | 80.3% (inactive) and 35.6% (inactive) | 81.4% (inactive) and 47.8% (inactive) | 99.1% (inactive) and 43% (inactive) | 64.4% (inactive) | –
Cc1cccc(/C=C\C(=O)c2ccccc2)c1 | 89% (inactive) and 101% (inactive) | 91.9% (inactive) and 98.7% (inactive) | 90.5% (inactive) and 112% (inactive) | 86.7% (inactive) and 103% (inactive) | – | 86.3% (inactive) and 82.7% (inactive) | 106% (inactive) and 95% (inactive) | 85.3% (inactive) and 93.5% (inactive) | 110% (inactive) and 120% (inactive) | 90.2% (inactive) and 105% (inactive)
Nc1ccccc1SC1CC(=O)N(c2cccc3ccccc23)C1=O (stereo unspecified) | 99% (inactive) | 106% (inactive) | 76.4% (inactive) | 96.7% (inactive) | – | 87.7% (inactive) | 96.7% (inactive) | 97.1% (inactive) | 96.3% (inactive) | –
S=C1SCN(Cc2ccccc2)CN1Cc1ccccc1 | 39.8% (inactive) | 65.4% (inactive) | 76.1% (inactive) | 96.4% (inactive) | – | 46.6% (inactive) | 87.1% (inactive) | 69.3% (inactive) | 103% (inactive) | 82.5% (inactive)
O=C(O)CSCc1nc2ccccc2[nH]1 | 112% (inactive) | 103% (inactive) | 88.7% (inactive) | 97.4% (inactive) | – | 95.5% (inactive) | 108% (inactive) | – | 105% (inactive) | –
O=C(O)CN(CCN(CC(=O)O)CC(=O)O)CCN(CC(=O)O)CC(=O)O | 9.67% (active) and 99.9% (inactive) and 107% (inactive) | 2.39% (active) and 108% (inactive) and 94.8% (inactive) | 9.81% (active) and 87.3% (inactive) and 85.8% (inactive) | 27.6% (inactive) and 101% (inactive) and 98.6% (inactive) | – | 9.35% (active) and 92.8% (inactive) and 93.5% (inactive) | 3.74% (active) and 103% (inactive) and 106% (inactive) | -31.4% (active) and 101% (inactive) and 106% (inactive) | 24% (inactive) and 105% (inactive) and 99.4% (inactive) | 8.73% (active) and 95.6% (inactive) and 101% (inactive)
